Data reported in PubChem BioAssay (NCATS).
Inconclusive results are not listed. A number with no mark means an inactive call. Calls of active or inactive are those of the source. The call rests on the fitted dose curve; in most records, active means well fitted inhibition curve with a large enough effect; inconclusive means small, poorly fitted or top-dose-only effect; inactive means flat fitted curve, though single readings scatter.
On the % scale 0 is the no-effect control and ±100 the full control effect.

These compounds were tested on NIH3T3 (assay: Cytotoxic Profiling of Annotated Libraries Using Quantitative High-Throughput Screening (AID 1296008; further: nearly all actives have a fitted effect of over 60% in size)). Conditions: Five cell lines viability, CellTiter-Glo ATP luminescence, 48-72 h; max response: stronger effect = lower value.
Procedure, shortened: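 Cells exposed to compounds for 48 or 72 hr at 37 degrees Celsius. Viability read as ATP-coupled luminescence with CellTiter-Glo after 10 min at room temperature.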
Work on O=C(OCC1OC(Oc2ccc(O)cc2COC(=O)C2(O)C(O)CCC(=O)C2OC(=O)C2C=CCC2)C(OC(=O)C2C=CCC2)C(O)C1O)C1C=CCC1 (centres undefined) yielded a max response of 3.99%. For CC(C)c1cc2c(c(O)c1O)[C@@]13CCCC(C)(C)C1[C@@H](O)[C@@H]2OC3=O (some centres undefined), the outcome was “inactive”. With COc1cc(/C=C/C(=O)O[C@H]2C[C@@H]3C(C(=O)O)=CO[C@@H](O[C@@H]4O[C@H](CO)[C@@H](O)[C@H](O)[C@H]4O)[C@@H]3[C@H]2C)ccc1O the max response was 1.34%. CC1(C(=O)O)CCCC2(C)C3CC4C5CC3(CCC12)CC45C (centres undefined) was tested, and the max response was -21.3%. C=C1C(O)CCC2(C)CC3(OC)OC(=O)C(C)=C3CC12 (centres undefined) was tested, and the outcome was “inactive”. In the case of COc1cc(C2Oc3c(OC)cc(CCCO)cc3C2CO)ccc1O (centres undefined), the max response is reported as -0.27%. C/C=C1/[C@H](O[C@@H]2O[C@H](CO)[C@@H](O)[C@H](O)[C@H]2O)OC=C(C(=O)OC)[C@H]1CC(=O)OCCc1ccc(O)c(O)c1 was tested, and the outcome was “inactive”. For CCCC1=CC2=C(CO1)C(=O)C(C)(O)C(OC(=O)c1c(C)cc(OC)cc1O)C2 (centres undefined), the outcome was “inactive”. CC1(C)CCC[C@]2(C)C1CC=C(CO)[C@H]2CC/C(=C/CO)CO (some centres undefined) was tested, and the max response was 1.71%. C=C1CC[C@H]2[C@@](C)(CCC(OC3OC(CO)C(O)C(O)C3O)[C@@]2(C)CO)C1C(=O)CC1=CCOC1=O (some centres undefined) was tested, and the outcome was “inactive”. Compound CC(C)(O)C1OC1C1=CC(=O)C2(C)OC2C1O (centres undefined) has a max response of 3.09%. CC(=O)O[C@H]1C[C@@H](O)C(C)(C)C2C[C@@H](OC(C)=O)[C@@]3(C)C4=CCC(C(CO)CC(O)C5OC5(C)C)[C@]4(C)CCC3[C@]21C (some centres undefined) showed a max response of -1.52%. With C=C[C@@]1(C)CCC2=C([C@H]1OC(C)=O)[C@H](OC(C)=O)CC1[C@](C)(C(=O)OC)CC[C@H](OC(C)=O)[C@]21C (some centres undefined) the outcome was “inactive”. CC1=C2C(=O)C=C(CO)C2[C@H]2OC(=O)[C@H](C)[C@@H]2[C@@H](OC(=O)Cc2ccc(O)cc2)C1 (some centres undefined) was tested, and the outcome was “inactive”. O=C(NCCN1CCCC1)c1cc(-c2ccc(CN3CCOCC3)cc2)nc2ccc(F)cc12 gave a max response of 1.71%. For CN1CCN(c2nc(-c3ccc(C(=O)NC4(C(=O)NCC#N)CCCCC4)cc3)cs2)CC1, the outcome was “inactive”. For CC1(C)CC[C@]2(C(=O)O)CC[C@]3(C)C(=CCC4[C@@]5(C)C(=O)C[C@H](O)[C@@](C)(CO)C5CC[C@]43C)[C@@H]2C1 (some centres undefined), the outcome was “inactive”. In the case of CC(=O)OC/C(=C/C(=O)O)CC[C@@H]1C(C)=CC(=O)[C@@H]2C(C)(C)CCC[C@@]12C, the outcome is reported as “inactive”. In the case of C/C=C(\C)C(=O)OC[C@H]1O[C@@H](O[C@H]2[C@@H](O[C@H]3O[C@H](COC(=O)/C(C)=C/C)[C@@H](O)[C@H](O)[C@H]3O[C@@H]3O[C@H](COC(=O)/C(C)=C/C)[C@@H](O)[C@H](OC(=O)/C(C)=C/C)[C@H]3O)O[C@H](COC(=O)/C(C)=C/C)[C@@H](O)[C@@H]2O)[C@H](O)[C@@H](O)[C@@H]1O, the outcome is reported as “inactive”. With CC1(CO)CCCC2(C)C3COC(=O)C3=CC(O)C12 (centres undefined) the outcome was “inactive”. In the case of C=C1CC[C@@H]2C(C)(C)CCC[C@@]2(C)[C@@H]1CC/C(=C/C(=O)OC)COC(C)=O, the outcome is reported as “inactive”. CS(=O)(=O)c1ccccc1N1CCN(c2nc3c(c(=O)[nH]2)CSCC3)CC1 was tested, and the max response was -5.12%. With CC(=O)OC1CC2C(C)(C)C(=O)C=CC2(C)C2CC(=O)C3=C(CCC3C3=CC(O)OC3=O)C12C (centres undefined) the max response was 0.622%. CC(C)C1NC(=O)C(CC2(O)c3ccccc3N3C(=O)C(Cc4ccccc4)NC32)NC1=O (centres undefined) was tested, and the outcome was “inactive”. NC[C@H]1CCC[C@@H](CNC(=O)[C@@H](Cc2c[nH]c3ccccc23)NC(=O)N2CCC3(C=Cc4ccccc43)CC2)C1 gave a max response of -1.79%. For COc1ccc(O[C@@H]2O[C@H](CO)[C@@H](O)[C@H](O)[C@H]2O)cc1OC, the outcome was “inactive”. In the case of C=C1CCC(OC(C)=O)C2(C)CC3OC(=O)C(C)=C3CC12 (centres undefined), the max response is reported as -1.87%. O=C1OC(c2ccc(O)cc2)C(O)=C1Cc1ccccc1 (centres undefined) was tested, and the max response was 4.9%. With CC1CC(=O)C2C(O)(C1)CC(O)C13OC1c1c(O)cccc1C(=O)C23O (centres undefined) the outcome was “inactive”. For CCN=C1N[C@@H]2[C@@H](O)[C@H](O)[C@@H](CO)O[C@@H]2S1, the outcome was “inactive”. COc1cccc(Cn2ncc3c4sc(S(C)=O)cc4n(C)c3c2=O)c1 (centres undefined) was tested, and the max response was 2.83%. Work on CC(=O)OCC1OC(OC2COC(OC3COC(OC4C(OC5C(CO)OC(OC6CCC7(C)C(CCC8(C)C7CC=C7C9CC(C)(C)CCC9(C(=O)OC9OC(CO)C(O)C(O)C9OC9OCC(OC%10OCC(O)(CO)C%10O)C(O)C9O)C(O)CC78C)C6(C)C)C(O)C5O)OCC(O)C4O)C(O)C3O)C(O)C2O)C(OC(=O)/C=C/c2ccccc2)C(O)C1OC(C)=O (centres undefined) yielded a max response of -0.042%. For CC[C@H]1OC(=O)[C@H](C)[C@@H](O[C@H]2C[C@@](C)(OC)[C@@H](O)[C@H](C)O2)C(C)[C@@H](O[C@@H]2O[C@H](C)C[C@H](N(C)C)[C@H]2O)[C@](C)(O)C[C@@H](C)CN(C)[C@H](C)[C@@H](O)[C@]1(C)O (some centres undefined), the outcome was “inactive”. For C=CC(C)(C)C12Nc3c(ccc4c3OC(C)(C)C=C4)C1(O)CC1C(=O)N3CCCC3C(=O)N12 (centres undefined), the outcome was “inactive”. For O=C(O)[C@H](Cc1ccccc1)Oc1ccc(-c2ccccc2)cc1, the outcome was “inactive”. With C=C[C@H]1[C@H](O[C@@H]2O[C@H](CO)[C@@H](O)[C@H](O)[C@H]2O)OC=C2C(=O)N3Cc4c([nH]c5ccccc5c4=O)[C@@H]3C[C@H]21 the max response was -10.2%. C/C=C/C(=O)OC1/C=C/C(O)C(OC(C)=O)CCC(=O)OC1C (centres undefined) was tested, and the outcome was “inactive”. In the case of OCC(O)C(c1c[nH]c2ccccc12)c1c[nH]c2ccccc12 (centres undefined), the max response is reported as 1.42%. With C=C1CC[C@@H]2[C@@](C)(CO[C@@H]3O[C@H](CO)[C@@H](O)[C@H](O)[C@H]3O)[C@H](O)CC[C@@]2(C)[C@@H]1CC/C(C)=C/CO[C@@H]1O[C@H](CO)[C@@H](O)[C@H](O)[C@H]1O the max response was -12.7%.
